According to PubChem BioAssay (NCATS):
Inconclusive results are not listed. Where a call stands in place of a potency, no number is given. Calls of active or inactive are those of the source. Calls come from the whole dose curve; as a rule, active = well fitted curve in the direction sought with a large enough effect; inconclusive = small, poorly fitted or top-dose-only effect, or another doubt; inactive = no such curve, though single readings can be large; an effect the other way counts as inactive or inconclusive.

What was measured:
[1] = molecular target: Alpha-galactosidase A (Homo sapiens) (UniProt P06280); experiment: Counterscreen for Glucocerebrosidase Inhibitors: qHTS Assay for Human alpha-Galactosidase at pH 4.5 (AID 992)
Alpha-galactosidase A (Homo sapiens), sequence (P06280 whole entry, looked up): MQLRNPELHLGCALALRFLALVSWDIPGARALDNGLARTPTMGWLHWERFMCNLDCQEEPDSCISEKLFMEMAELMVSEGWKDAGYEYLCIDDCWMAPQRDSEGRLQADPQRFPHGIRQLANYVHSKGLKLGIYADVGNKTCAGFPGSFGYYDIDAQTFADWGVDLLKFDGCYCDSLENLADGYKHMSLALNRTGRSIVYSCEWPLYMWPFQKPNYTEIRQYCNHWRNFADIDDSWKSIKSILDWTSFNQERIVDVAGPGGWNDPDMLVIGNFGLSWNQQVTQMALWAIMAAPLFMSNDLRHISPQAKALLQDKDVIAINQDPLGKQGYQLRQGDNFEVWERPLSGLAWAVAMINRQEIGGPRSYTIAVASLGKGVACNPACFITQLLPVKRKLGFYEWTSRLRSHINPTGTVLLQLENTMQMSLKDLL
Summary of the method: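 Fluorogenic 4-MU alpha-D-galactoside (80 uM) hydrolysis, 2 nM enzyme, pH 4.5 citrate buffer + 0.005% Tween-20; 20 min RT; NaOH/glycine pH 10 stop; Ex365/Em440. Compounds titrated 0.7 nM–77 uM; Hill-equation AC50.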

[2] = Cell Viability - LYMP2-010 (AID 981);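 note: cells exposed to compound for 24 hours at 37 °C; nearly all actives have a fitted effect of over 55% in size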; note: potency is the fitted concentration of half-maximal effect
Summary of the method: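 Steps: seed 2500 LYMP2-010 cells per well; incubate 5 hr at 37 C; add compound; incubate 24 hr at 37 C; add CellTiter-Glo, wait 30 min at room temperature; read luminescence. Concentration-response fitted to Hill equation for AC50.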

[3] = Cell Viability - LYMP2-012 (AID 982);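 note: cellular ATP by luciferase luminescence where a drop means cytotoxicity; cells exposed to compound for one day before reading; nearly all actives have a fitted effect of over 55% in size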; note: potency is the fitted concentration of half-maximal effect
[4] = Cell Viability - LYMP2-014 (AID 983); note: nearly all actives have a fitted effect of over 50% in size; note: potency is the fitted concentration of half-maximal effect
Summary of the method: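 Cells are plated at 2500/well and left 5 hr at 37 C. Compounds are added across a concentration range and incubated 24 hr at 37 C in complete medium. CellTiter-Glo is added, and luminescence is read after 30 min at room temperature.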

[5] = Cell Viability - LYMP2-016 (AID 984);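 note: cells exposed to compound for 24 hours at 37 °C; nearly all actives have a fitted effect of over 55% in size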; note: potency is the fitted concentration of half-maximal effect
Summary of the method: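 Cytotoxicity was scored by luminescent ATP content (CellTiter-Glo) after 24 h compound exposure at 37 C of a human lymphoblastoid line at 2500 cells/well. Concentration-response data were fitted to the Hill equation for AC50.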

[6] = Cell Viability - LYMP2-020 (AID 986); note: nearly all actives have a fitted effect of over 55% in size; note: potency is the fitted concentration of half-maximal effect
Summary of the method: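 Seed 2500 cells per well and incubate 5 hr at 37 C. Add compounds at a concentration series and incubate 24 hr at 37 C. Add CellTiter-Glo, wait 30 min at RT, read luminescence, and fit a Hill curve for AC50.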

[7] = Cell Viability - LYMP2-022 (AID 987); note: nearly all actives have a fitted effect of over 55% in size; note: potency is the fitted concentration of half-maximal effect
Summary of the method: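 Cells were seeded at 2500 per well, rested 5 hr at 37 C, and treated with titrated compounds for 24 hr at 37 C. Cellular ATP was then quantified by luciferase luminescence, and AC50 values were derived from Hill-modelled concentration-response curves.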

[8] = Cell Viability - LYMP2-024 (AID 988); note: nearly all actives have a fitted effect of over 60% in size; note: potency is the fitted concentration of half-maximal effect
Summary of the method: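 qHTS cytotoxicity, human lymphoblastoid line, complete medium; 24 h cpd treatment, 37 C; CellTiter-Glo ATP luminescence readout; tetraoctylammonium bromide positive control; AC50 via Hill fit.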

[9] = Cell Viability - LYMP2-026 (AID 989); note: nearly all actives have a fitted effect of over 50% in size; note: potency is the fitted concentration of half-maximal effect
Summary of the method: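 Cells are seeded at 2500 per well and held 5 hr at 37 C. Compounds are added in concentration series for 24 hr, then CellTiter-Glo reagent is applied and luminescence read.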

[10] = Cell Viability - LYMP1-002 - Assay at 24 hr (AID 993); note: potency is the fitted concentration of half-maximal effect
Summary of the method: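 Acute toxicity is measured as concentration-dependent loss of cellular ATP in a human lymphoblastoid line (Coriell LYMP1-002) after 24 h treatment in complete medium. ATP is quantified by luciferase luminescence and AC50 derived by Hill modelling.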

SMILES | outcome [1] | Potency [2] | Potency [3] | Potency [4] | Potency [5] | Potency [6] | Potency [7] | Potency [8] | Potency [9] | Potency [10]
CN(C)c1cc2c(Nc3ccc4c(cnn4Cc4ccccc4)c3)ncnc2cn1 | inactive | – | – | – | – | – | – | – | – | –
c1ccc2occc2c1 | – | inactive | inactive | inactive | inactive | inactive | inactive | inactive | inactive | inactive
CCCCC(CC)COC(=O)c1ccccc1C(=O)O (centres undefined) | – | inactive | inactive | inactive | inactive | inactive | inactive | inactive | inactive | inactive
CC(C)(c1ccc(O)cc1)c1ccc(O)cc1 | – | inactive | inactive | inactive | inactive | inactive | inactive | inactive | inactive | inactive
CC(=O)OC/C=C(C)/C=C/C=C(C)/C=C/C1=C(C)CCCC1(C)C | – | 50.1 µM (active) | 50.1 µM (active) | – | – | – | 50.1 µM (active) | 39.8 µM (active) | – | inactive
OCc1c[nH]c2ccccc12 | – | inactive | inactive | inactive | inactive | inactive | inactive | inactive | inactive | inactive
Nc1c2ccccc2nc2ccccc12 | – | 12.6 µM (active) | 10 µM (active) | 10 µM (active) | 10 µM (active) | 10 µM (active) | 12.6 µM (active) | 12.6 µM (active) | 15.8 µM (active) | 20 µM (active)
Cc1ccc(O)cc1 | – | inactive | inactive | inactive | inactive | inactive | inactive | inactive | inactive | inactive
CCCCCCCCCCCCCCCC[n+]1ccccc1 | – | 15.8 µM (active) | 12.6 µM (active) | 12.6 µM (active) | 15.8 µM (active) | 15.8 µM (active) | 12.6 µM (active) | 15.8 µM (active) | 15.8 µM (active) | 15.8 µM (active)
O=[N+]([O-])c1ccc(-c2nc(-c3ccc(F)cc3)c(-c3ccncc3)[nH]2)cc1 | inactive | – | – | – | – | – | – | – | – | –
CC(C)(C)c1ccc(O)c(O)c1 | – | 31.6 µM (active) | 39.8 µM (active) | – | 50.1 µM (active) | 50.1 µM (active) | 39.8 µM (active) | 25.1 µM (active) | – | –
CC(C)N(CCC(=O)c1ccc2ccccc2c1)Cc1ccccc1 | inactive | – | – | – | – | – | – | – | – | –
Nc1cccc2c(N)cccc12 | – | inactive | inactive | inactive | inactive | inactive | inactive | inactive | inactive | inactive
Brc1ccc([C@H]2CN3CCSC3=N2)cc1 | inactive | – | – | – | – | – | – | – | – | –
COc1cc(C=O)ccc1O | – | inactive | inactive | inactive | inactive | inactive | inactive | inactive | inactive | inactive
Cc1cc(C(C)(C)C)c(O)c(C(C)(C)C)c1 | – | inactive | inactive | inactive | inactive | inactive | inactive | inactive | inactive | inactive
Cn1cnc2c(NCc3ccccc3)nc(NCCO)nc21 | inactive | – | – | – | – | – | – | – | – | –
O=C(c1ccccc1)c1ccccc1 | – | inactive | inactive | inactive | inactive | inactive | inactive | inactive | inactive | inactive
COc1ccccc1N1CCN(CCN2C(=O)CC3(CCCC3)CC2=O)CC1 | inactive | – | – | – | – | – | – | – | – | –
C1=CC2C3C=CC(C3)C2C1 (centres undefined) | – | inactive | inactive | inactive | inactive | inactive | inactive | inactive | inactive | inactive
C[N+](C)(C)CCO | inactive | – | – | – | – | – | – | – | – | –
CCCC(=O)c1cc(O)c(O)cc1O | – | – | inactive | inactive | inactive | inactive | inactive | – | inactive | inactive
NC(N)=NCCCCN=C(N)N | inactive | – | – | – | – | – | – | – | – | –
Oc1ccccc1 | – | inactive | inactive | inactive | inactive | inactive | inactive | inactive | inactive | inactive
O=C(NO)c1ccccc1 | – | inactive | inactive | inactive | inactive | inactive | inactive | inactive | inactive | inactive
O=C(Oc1ccccc1)c1ccccc1O | – | inactive | inactive | inactive | inactive | inactive | inactive | inactive | inactive | inactive
Brc1ccccc1-c1ccccc1 | – | inactive | inactive | inactive | inactive | inactive | inactive | inactive | inactive | inactive
O=C1NC(c2cccc([N+](=O)[O-])c2)=CCN1c1ccccc1O | inactive | – | – | – | – | – | – | – | – | –
CC(C)C(C)(C)C(C)(C)C(C)(C)S | – | inactive | inactive | inactive | inactive | inactive | inactive | inactive | inactive | inactive
Nc1ccc(O)cc1 | – | 25.1 µM (active) | 31.6 µM (active) | 39.8 µM (active) | 50.1 µM (active) | 31.6 µM (active) | 25.1 µM (active) | 25.1 µM (active) | 50.1 µM (active) | 39.8 µM (active)
